Measurements taken from PubChem BioAssay (NCI).
The panel holds about 83,000 compounds, 20% with a hit somewhere; the sample as a whole holds those more often.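 In brief: 96-well plates, 48 h treatment, single concentration, percent growth endpoint.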 Unmarked numbers belong to inactive results. The source made the active and inactive calls. Rule for the calls: active = growth percent below 10; inactive = the rest.

Tests used:
Assay in all cases: NCI-60 one-dose screen, 48 h (100 = growth as untreated, 0 = no growth, -100 = all killed)
Settings in all cases: 10 µM unless noted
T-47D breast = system: T-47D breast
BT-549 breast = system: BT-549 breast
MDA-MB-435 melanoma = system: MDA-MB-435 melanoma
SW-620 colon = system: SW-620 colon
MCF7 breast = system: MCF7 breast
HCT-116 colon = system: HCT-116 colon
HCC-2998 colon = system: HCC-2998 colon
KM12 colon = system: KM12 colon

Row | SMILES | growth (T-47D breast) | growth (BT-549 breast) | growth (MDA-MB-435 melanoma) | growth (SW-620 colon) | growth (MCF7 breast) | growth (HCT-116 colon) | growth (HCC-2998 colon) | growth (KM12 colon)
1 | OC(c1ccccc1)C(NC(Cc1ccccc1)c1ccccc1)c1ccccc1 (stereo not drawn) | 73.6% | 91.4% | 97.9% | 90% | 104% | 77.1% | 96.1% | 89.1%
2 | NC(=O)C1(Nc2ccc(Br)cc2)CCCC1 | 98.9% | 104% | 105% | 106% | 92.2% | 105% | 116% | 109%
3 | O=c1c2cc(F)ccc2sc2c(NCCCNCCO)nc3ccc(F)cc3c12 | 70.2% | 83.9% | -28.4% (active) | -39.7% (active) | 47.9% | -72.8% (active) | 1.69% (active) | 24.9%
4 | CCCCCCCCCCCCCCCCCC1OCC(COC(=O)O[C@]2(CC)C(=O)OCc3c2cc2n(c3=O)Cc3cc4ccccc4nc3-2)O1 (stereo partly drawn) | 64.6% | 80% | 92.6% | 57.1% | 44.4% | 66.8% | 84.7% | 94.8%
5 | C#Cc1cccc(NC(=O)c2ccc(NC(=O)C=C)cc2)c1 | 55.6% [8.25 µM] | 77% [8.25 µM] | 65.5% [8.25 µM] | 77.9% [8.25 µM] | 59% [8.25 µM] | 57.4% [8.25 µM] | 101% [8.25 µM] | 96.7% [8.25 µM]
6 | O=C(N/N=C/[C@H](O)[C@H](O)[C@H](O)CO)c1ccc(NC(=O)c2cccnc2)cc1 | 99.2% | 102% | 103% | 103% | 92% | 105% | 110% | 103%
7 | COc1ccc(S(=O)(=O)n2c3ccccc3n3ncc(-c4nnc(C)o4)c23)cc1 | 41.8% | 49.5% | -21.9% (active) | 27% | 18.9% | 18.4% | 17.1% | 29.8%
8 | O=C(S)CNC(=O)c1ccccc1 | 102% | 86.2% | 104% | 97.6% | 98.7% | 87.6% | 101% | 105%
9 | C#C[C@]1(O)CC[C@H]2[C@@H]3CC=C4c5sc(Nc6cc(F)ccc6F)nc5CC[C@]4(C)[C@H]3CC[C@@]21C | -16.6% (active) | 12.3% | -28.2% (active) | -61.1% (active) | -23.8% (active) | -44.2% (active) | -78.8% (active) | -41.2% (active)
10 | COC(=O)c1ccc2[nH]c(O)c(C(=Nc3ccc(N(C)C(=O)CN4CCN(C)CC4)cc3)c3ccccc3)c2c1 | 59.8% | 11.2% | 27.2% | 6.45% (active) | 27.6% | 6.52% (active) | 25.7% | 13.9%
11 | O=C(O)CCC(=O)Nc1nnc(-c2ccccc2)s1 | 94.3% | 102% | 100% | 108% | 79.9% | 103% | 102% | 103%
12 | Cc1ccc(-c2nn(C)c(=O)c3noc(-c4ccc(C)cc4)c23)cc1 | 24.2% | 30.8% | -5.41% (active) | 21.1% | 30% | 37.5% | 70.8% | 35.9%
13 | CCCCNC(=O)Oc1ccc(/C(=C(\C)c2ccc(Cl)cc2)c2ccc(OCCN(CC)CC)cc2)cc1 | 42.2% | 80.3% | 66.4% | 79.8% | 30.1% | 51% | 80.6% | 68.2%
14 | COc1ccc2cc(C(C)C(=O)Nc3ccc(-c4n[nH]c(=S)n4C4CCCCC4)cc3)ccc2c1 (stereo not drawn) | 69.7% | 90.9% | 62.4% | 92.2% | 48.3% | 48.6% | 70.5% | 55.9%
15 | O=C(O)C(c1ccccc1)N1C(=O)CSC1=S (stereo not drawn) | 97.7% | 94.2% | 99.5% | 103% | 93.8% | 102% | 112% | 102%
16 | CSc1ncccc1C(=O)OCC(=O)Nc1oc(C)c2c(C)n[nH]c(=O)c12 | 103% | 99.1% | 107% | 105% | 84% | 109% | 113% | 103%

Row | SMILES | growth (T-47D breast) | growth (BT-549 breast) | growth (MDA-MB-435 melanoma) | growth (SW-620 colon) | growth (MCF7 breast) | growth (HCT-116 colon) | growth (HCC-2998 colon) | growth (KM12 colon)
17 | CCCCCCNC(=O)Oc1ccc(/C(=C(\C)c2ccc(Cl)cc2)c2ccc(OCCCN(C)C)cc2)cc1 | 61.1% | 90.6% | 72.4% | 87.9% | 25.2% | 36.9% | 82.3% | 59.6%
18 | Cc1c(C(=O)N[C@@H](Cc2ccccc2)C(=O)C(=O)NCc2ccc(F)cc2)[nH]c2ccccc2c1=O | 103% | 110% | 101% | 97.5% | 91.2% | 99.9% | 93.8% | 101%
19 | O=C(O)c1cn(C2CC2)c2cc(N3CCN(C(=O)Nc4nc(-c5ccccc5)cs4)CC3)c(F)cc2c1=O | 23.2% | 10.3% | 21% | 29.4% | 7.78% (active) | 17.5% | 34.4% | 13.8%
20 | CN1CCN(Cc2ccc(NC(=O)c3cncc(C#Cc4cnccc4C#N)c3)cc2C(F)(F)F)CC1 | 93.5% | 76.5% | 42% | 50.7% | 42.5% | 24% | 50.8% | 22.3%
21 | O=C(Nc1ccc(I)cc1F)c1cc(I)ccc1O | -0.561% (active) | -9.42% (active) | 2.77% (active) | 10.8% | 3.31% (active) | 5.17% (active) | 17.6% | 2.37% (active)
22 | Cc1nc2nc(SCC(=O)O)[nH]c2c(=O)[nH]1 | 96.7% | 97.2% | 107% | 98.5% | 93.2% | 104% | 101% | 105%
23 | Brc1ccc2[nH]cc(-c3nc(-c4c[nH]c5ccncc45)cs3)c2c1 | -48.3% (active) | 87.8% | -90.8% (active) | -76.7% (active) | -63.3% (active) | -93.7% (active) | -79.3% (active) | -81.9% (active)
24 | CCCCC[C@H](O)C/C=C1/C(=O)C=C[C@@H]1C/C=C\CCCC(=O)OC | 69.3% | 35.3% | -9.31% (active) | 16.1% | 18.6% | 13% | 77.8% | 16.5%
25 | CCOC(=O)/C(C#N)=C\Nc1ccc2ncnc(Nc3ccc(Cl)cc3Cl)c2c1 | 58.6% | 89.6% | 75.7% | 100% | 87.6% | 92.9% | 119% | 79.1%
26 | CC(=O)N1CCN(c2ccc(OCC3CO[C@](Cn4ccnc4)(c4ccc(Cl)cc4Cl)O3)cc2)CC1 (stereo partly drawn) | 51.1% | 54.7% | 94% | 104% | 86.4% | 68.4% | 85.5% | 87%
27 | Cc1ccc(C(=O)N/N=C/c2cccc([N+](=O)[O-])c2)cn1 | 93.1% | 122% | 100% | 103% | 101% | 105% | 107% | 107%
28 | NC1CCN(c2nc(Nc3cccc(C(F)(F)F)c3)c3c(=O)[nH]ccc3n2)CC1 | -73.2% (active) | -91.8% (active) | -74.2% (active) | -76.8% (active) | -85.8% (active) | -99.5% (active) | -85.8% (active) | -67.1% (active)
29 | CCCCCCN(CCCCCC)c1ccc(/C=C2/SC(=O)NC2=O)c(C)c1 | 77.2% | 98.3% | 82.1% | 88.6% | 79.2% | 63.7% | 67.4% | 80.3%
30 | CN1C(=O)CNC(=O)[C@H](NC(=O)c2nc3ccccc3cc2O)CSSC[C@H]1C(=O)NCCCc1nc2ccccc2cc1O | 78% | 75.8% | 44% | 48.2% | 55.1% | 70% | 74.7% | 27%
31 | COc1cccc(Oc2ccccc2NC(=O)CNC(=O)c2cccc3ccccc23)c1 | 62.3% [5 µM] | 50.7% [5 µM] | -20.5% [5 µM] (active) | 22.4% [5 µM] | 20.5% [5 µM] | 3.51% [5 µM] (active) | 25.5% [5 µM] | 13.5% [5 µM]
